The values that follow come from PubChem BioAssay.

Values without a mark were called inactive. Rule as the data show it: active = inhibition above about 31%; inactive = the rest.

This assay in a line: 384-well plate pilot, post-Golgi transport modulator project, inhibition of yeast transport mutant growth (AID 636). To be noted: absorbance 615 nm, about 18 h, hits give high values.
Regarding `Cc1ccc2oc(=O)c3cnn(CC(=O)N4CCCc5ccccc54)c3c2c1`, the inhibition was -2.67%.

On to `O=C(Nn1cnnc1)C1Cc2ccccc2CN1S(=O)(=O)c1ccc(F)cc1` (stereo not given), for which the inhibition was -5.95%.

Consider `Cc1cc(C)cc(N(CC(=O)NC2CCC(C)CC2)S(=O)(=O)c2c(C)noc2C)c1` (stereo not given), for which the inhibition is -3.59%.

On to `Cc1nc2ccccn2c1/C(O)=C1\C(=O)C(=O)N(CCCN(C)C)C1c1ccc(F)cc1` (stereo not given), for which the inhibition is 0.4%. Consider `CC(=O)N(C(C)=O)c1ncc2c([nH]c3ccccc32)c1C#N`, for which the inhibition is -8.13%. Next, `CC(C)c1ccc(C(O)c2cnc(C(C)C)n2C)cc1` (stereo not given): -4.13%; `COCCn1cc(C(=O)c2ccccc2OCC(=O)Nc2cc(C)on2)cc(C#N)c1=O`: -2.76%. With `O=C(NC(=O)c1cccc(F)c1)OC[C@@H]1CCCN2CCCC[C@H]12`, the inhibition was -6%. For the compound `CCN1CCN(C(=O)Cn2ncc3ccsc3c2=O)CC1`, the inhibition was -3.73%.

With `CCCC(=O)Nc1cc(C)c2c(=O)oc3ccccc3c2n1`, the inhibition was -0.4%. The value for `Cc1cc(C)c(C#N)c(SCC(=O)Nc2ccc(S(=O)(=O)Nc3onc(C)c3C)cc2)n1` was -3.73%. As for `CC1=C(C(N)=O)C(c2ccncc2)n2nc(-c3ccccc3Cl)nc2N1` (stereo not given), the inhibition was 0.53%. On to `O=C(C1CCCN1S(=O)(=O)c1cccc2cccnc12)N1CCn2c1nc1ccccc12` (stereo not given), for which the inhibition is 0.9%. With `Cc1ccc(C(=O)CC2(O)C(=O)N(C)c3ccc(Br)cc32)c(C)c1` (stereo not given), the inhibition is -4.13%. The value for `COc1ccc(OCCSc2nc3ccccc3n2CC(=O)O)cc1` was -3.21%.

In general, inhibition refers to the relative decrease from the control value, in per cent.
